Experimental data from PubChem BioAssay (NCI).
Compounds without any hit were thinned out: in the full panel of roughly 79,000, 15% have a hit. Unmarked numbers belong to inactive results. Calls of active or inactive are those of the source. Cut-off read from the data, not from the text of the source: active = growth inhibition above about 70%; inactive = the rest.

What was measured:
[1] = NCI Yeast Anticancer Drug Screen. Data for the wt1 strain (AID 149);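 note: 0% = growth of vehicle-treated wt1 cultures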; details: S. cerevisiae wt1 strain (SPY 50644) growth inhibition, stronger effect = higher value
Outline: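 Compounds are added to wt1 yeast cultures. Growth is then measured. Inhibition is expressed relative to vehicle-treated controls.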

[2] = NCI Yeast Anticancer Drug Screen. Data for the rad50EPP+ strain (AID 151);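 note: 0% = growth of vehicle-treated control cultures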; details: S. cerevisiae rad50 mutant strain, stronger effect = higher value
Outline: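 Yeast strain carrying rad50 alteration (rad50EPP+) exposed to compounds; growth inhibition measured relative to vehicle-treated controls.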

[3] = NCI Yeast Anticancer Drug Screen. Data for the mgt1 strain (AID 153); details: S. cerevisiae mgt1 mutant growth inhibition, stronger effect = higher value
Outline: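 Yeast mgt1 strain (DNA repair/cell-cycle alteration panel) exposed to compounds; growth inhibition measured relative to vehicle-treated controls.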

[4] = NCI Yeast Anticancer Drug Screen. Data for the rad50 strain (AID 155);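 note: 0% = growth of vehicle-only cultures of the same strain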; details: S. cerevisiae rad50 strain growth inhibition, stronger effect = higher value
Outline: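 Inhibition values express reduced yeast growth in compound-treated cultures relative to vehicle-treated controls.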

[5] = NCI Yeast Anticancer Drug Screen. Data for the mec2-1 strain (AID 157); details: S. cerevisiae mec2-1 strain, stronger effect = higher value
Outline: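 mec2-1 yeast strain, carrying an alteration in DNA damage repair or cell cycle control, was exposed to compounds; growth inhibition was measured relative to vehicle-treated controls.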

[6] = NCI Yeast Anticancer Drug Screen. Data for the rad14 strain (AID 159);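 note: 0% = growth of vehicle-treated control cultures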; details: S. cerevisiae rad14 strain growth inhibition, stronger effect = higher value
Outline: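 A mutant yeast strain defective in DNA damage repair is treated with compound; inhibition of its growth is scored against untreated, vehicle-exposed cultures.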

[7] = NCI Yeast Anticancer Drug Screen. Data for the sgs1 mgt1 strain (AID 161);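 note: 0% = growth of cultures given vehicle only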; details: S. cerevisiae sgs1 mgt1 strain, stronger effect = higher value
Outline: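 Compounds are added to genetically altered yeast, and growth is compared with cultures given vehicle alone to give percent inhibition.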

[8] = NCI Yeast Anticancer Drug Screen. Data for the CLN2oe strain (AID 163);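 note: 0% = growth of vehicle-only control cultures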; details: S. cerevisiae CLN2oe strain, stronger effect = higher value
Outline: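 Yeast cells carrying a defined cell-cycle control alteration were exposed to test compounds. Growth inhibition was scored against vehicle-treated control cultures.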

[9] = NCI Yeast Anticancer Drug Screen. Data for the cln2 rad14 strain (AID 165);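 note: 0% = growth equal to vehicle treated cultures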; details: S. cerevisiae cln2 rad14 strain, stronger effect = higher value
Outline: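 Yeast carrying cln2 and rad14 alterations (cell cycle control and DNA damage repair) were exposed to compounds. Growth inhibition was measured against vehicle-treated controls.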

[10] = NCI Yeast Anticancer Drug Screen. Data for the bub3 strain (AID 167); details: S. cerevisiae bub3 mutant strain, stronger effect = higher value
Outline: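 Steps: expose the mutant yeast strain to compound; grow alongside vehicle-treated cultures; measure growth; express inhibition against the vehicle cultures.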

[11] = NCI Yeast Anticancer Drug Screen. Data for the wt2 strain (AID 169);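 note: 0% = growth of vehicle-treated yeast cultures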; details: S. cerevisiae wt2 strain growth inhibition, stronger effect = higher value
Outline: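 Yeast cells were exposed to test compounds, and growth inhibition was measured relative to vehicle-treated controls.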

[12] = NCI Yeast Anticancer Drug Screen. Data for the mlh1 strain (AID 171);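 note: 0% = growth of vehicle-treated control cultures of the same strain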; details: S. cerevisiae mlh1 strain growth inhibition, stronger effect = higher value
Outline: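 Yeast carrying a defined genetic alteration in DNA damage repair or cell cycle control were exposed to test compounds. Growth inhibition was measured relative to vehicle-treated controls.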

[13] = NCI Yeast Anticancer Drug Screen. Data for the sgs1 strain (AID 173);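 note: 0% = growth of vehicle-only control cultures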; details: S. cerevisiae sgs1 mutant, stronger effect = higher value
Outline: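 Yeast mutant strains carrying defined defects in DNA damage repair or cell cycle control were exposed to test compounds. Growth inhibition was scored against vehicle-treated controls.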

[14] = NCI Yeast Anticancer Drug Screen. Data for the mlh1 rad18 strain (AID 175); details: S. cerevisiae mlh1 rad18 strain growth inhibition, stronger effect = higher value
Outline: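 Growth inhibition of the yeast strain was measured after compound exposure and expressed relative to vehicle-treated controls. The strain carries defined defects in DNA damage repair.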

[15] = NCI Yeast Anticancer Drug Screen. Data for the rad18 strain (AID 177); details: S. cerevisiae rad18 mutant growth inhibition, stronger effect = higher value
Outline: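 Yeast carrying a defined DNA damage repair alteration were exposed to compounds. Growth inhibition was expressed relative to vehicle-treated controls.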

[16] = NCI Yeast Anticancer Drug Screen. Data for the rad52 strain (AID 147);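 note: 0% = growth of vehicle-treated control cultures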; details: S. cerevisiae rad52 mutant growth inhibition, stronger effect = higher value
Outline: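 Yeast strain carrying a DNA damage repair alteration was exposed to test compounds. Growth inhibition was measured relative to vehicle-treated controls.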

[17] = at 5.0 µM (retest, dose inferred, filed as 0.5)
[18] = at 50.0 µM (retest, dose inferred, filed as 5.0)

Compound Oc1ccc(N=Nc2ccc(Cl)cc2)cc1 has a growth inhibition ([1]; at 1.2 µM) of -2%, a growth inhibition ([1]; at 3.7 µM) of 7% and a growth inhibition ([1]; at 11.0 µM) of 52%. For the same compound, the growth inhibition ([1]; at 33.0 µM) was 99% (active), the growth inhibition ([1]; at 100.0 µM) was 99% (active) and the growth inhibition ([2]; at 1.2 µM) was 8%. The growth inhibition ([2]; at 3.7 µM) was 12%, the growth inhibition ([2]; at 11.0 µM) was 50% and the growth inhibition ([2]; at 33.0 µM) was 98% (active). The growth inhibition ([2]; at 100.0 µM) was 97% (active), the growth inhibition ([3]; at 1.2 µM) was -3% and the growth inhibition ([3]; at 3.7 µM) was 4%. For the same compound, the growth inhibition ([3]; at 11.0 µM) was 61%, the growth inhibition ([3]; at 33.0 µM) was 99% (active) and the growth inhibition ([3]; at 100.0 µM) was 99% (active). For the same compound, the growth inhibition ([4]; at 1.2 µM) was 1%, the growth inhibition ([4]; at 3.7 µM) was 30% and the growth inhibition [4, 17] was -27%. For the same compound, the growth inhibition ([4]; at 11.0 µM) was 94% (active), the growth inhibition ([4]; at 33.0 µM) was 99% (active) and the growth inhibition [4, 18] was 99% (active). For the same compound, the growth inhibition ([4]; at 50.0 µM) was 99.5% (active), the growth inhibition ([4]; at 100.0 µM) was 98% (active) and the growth inhibition ([5]; at 1.2 µM) was 8%. For the same compound, the growth inhibition ([5]; at 3.7 µM) was 15%, the growth inhibition [5, 17] was -13% and the growth inhibition ([5]; at 11.0 µM) was 90% (active). For the same compound, the growth inhibition ([5]; at 33.0 µM) was 99% (active), the growth inhibition [5, 18] was 98% (active) and the growth inhibition ([5]; at 50.0 µM) was 98.2% (active). For the same compound, the growth inhibition ([5]; at 100.0 µM) was 99% (active), the growth inhibition ([6]; at 1.2 µM) was 2% and the growth inhibition ([6]; at 3.7 µM) was 7%. The growth inhibition ([6]; at 11.0 µM) was 60%, the growth inhibition ([6]; at 33.0 µM) was 99% (active) and the growth inhibition ([6]; at 100.0 µM) was 98% (active). The growth inhibition [7, 17] was -10%, the growth inhibition [7, 18] was 99% (active) and the growth inhibition ([7]; at 50.0 µM) was 98.7% (active). For the same compound, the growth inhibition ([8]; at 1.2 µM) was 25%, the growth inhibition ([8]; at 3.7 µM) was 45% and the growth inhibition ([8]; at 11.0 µM) was 97% (active). The growth inhibition ([8]; at 33.0 µM) was 99% (active), the growth inhibition ([8]; at 100.0 µM) was 99% (active) and the growth inhibition [9, 17] was -6%. For the same compound, the growth inhibition [9, 18] was 99% (active), the growth inhibition ([9]; at 50.0 µM) was 99.5% (active) and the growth inhibition ([10]; at 1.2 µM) was 57%. For the same compound, the growth inhibition ([10]; at 3.7 µM) was 65%, the growth inhibition [10, 17] was 81% (active) and the growth inhibition ([10]; at 11.0 µM) was 94% (active). The growth inhibition ([10]; at 33.0 µM) was 99% (active), the growth inhibition [10, 18] was 99% (active) and the growth inhibition ([10]; at 50.0 µM) was 99.2% (active). The growth inhibition ([10]; at 100.0 µM) was 99% (active), the growth inhibition ([11]; at 1.2 µM) was -1% and the growth inhibition ([11]; at 3.7 µM) was 5%. For the same compound, the growth inhibition ([11]; at 11.0 µM) was 93% (active), the growth inhibition ([11]; at 33.0 µM) was 99% (active) and the growth inhibition ([11]; at 100.0 µM) was 99% (active). The growth inhibition ([12]; at 1.2 µM) was 4%, the growth inhibition ([12]; at 3.7 µM) was 2% and the growth inhibition ([12]; at 11.0 µM) was 77% (active). The growth inhibition ([12]; at 33.0 µM) was 99% (active), the growth inhibition ([12]; at 100.0 µM) was 99% (active) and the growth inhibition ([13]; at 1.2 µM) was 0%. For the same compound, the growth inhibition ([13]; at 3.7 µM) was 7%, the growth inhibition ([13]; at 11.0 µM) was 87% (active) and the growth inhibition ([13]; at 33.0 µM) was 99% (active). For the same compound, the growth inhibition ([13]; at 100.0 µM) was 98% (active), the growth inhibition [14, 17] was 6% and the growth inhibition [14, 18] was 99% (active). For the same compound, the growth inhibition ([14]; at 50.0 µM) was 99.4% (active), the growth inhibition ([15]; at 1.2 µM) was 0% and the growth inhibition ([15]; at 3.7 µM) was 3%. For the same compound, the growth inhibition ([15]; at 11.0 µM) was 77% (active), the growth inhibition ([15]; at 33.0 µM) was 99% (active) and the growth inhibition ([15]; at 100.0 µM) was 97% (active).
With O=C(Oc1ccc([N+](=O)[O-])cc1)c1ccc([N+](=O)[O-])cc1 the growth inhibition ([16]; at 1.2 µM) was 7%, the growth inhibition ([16]; at 3.7 µM) was 7% and the growth inhibition ([16]; at 11.0 µM) was 1%. The growth inhibition ([16]; at 33.0 µM) was 19%, the growth inhibition ([16]; at 100.0 µM) was 26% and the growth inhibition ([2]; at 1.2 µM) was 5%. The growth inhibition ([2]; at 3.7 µM) was 2%, the growth inhibition ([2]; at 11.0 µM) was -3% and the growth inhibition ([2]; at 33.0 µM) was 9%. For the same compound, the growth inhibition ([2]; at 100.0 µM) was 11%, the growth inhibition ([4]; at 1.2 µM) was 9% and the growth inhibition ([4]; at 3.7 µM) was 6%. It also gave a growth inhibition [4, 17] of 45%, a growth inhibition ([4]; at 11.0 µM) of 5% and a growth inhibition ([4]; at 33.0 µM) of 40%. For the same compound, the growth inhibition [4, 18] was 82% (active), the growth inhibition ([4]; at 50.0 µM) was 50.8% and the growth inhibition ([4]; at 100.0 µM) was 62%. For the same compound, the growth inhibition ([5]; at 1.2 µM) was 1%, the growth inhibition ([5]; at 3.7 µM) was 2% and the growth inhibition [5, 17] was 25%. The growth inhibition ([5]; at 11.0 µM) was 2%, the growth inhibition ([5]; at 33.0 µM) was 7% and the growth inhibition [5, 18] was 33%. For the same compound, the growth inhibition ([5]; at 50.0 µM) was 53.7%, the growth inhibition ([5]; at 100.0 µM) was 10% and the growth inhibition ([6]; at 1.2 µM) was 7%. It also gave a growth inhibition ([6]; at 3.7 µM) of 5%, a growth inhibition ([6]; at 11.0 µM) of 3% and a growth inhibition ([6]; at 33.0 µM) of 19%. The growth inhibition ([6]; at 100.0 µM) was 41%, the growth inhibition [7, 17] was 61% and the growth inhibition [7, 18] was 86% (active). The growth inhibition ([7]; at 50.0 µM) was 68.5%, the growth inhibition ([8]; at 1.2 µM) was 1% and the growth inhibition ([8]; at 3.7 µM) was 2%. For the same compound, the growth inhibition ([8]; at 11.0 µM) was 2%, the growth inhibition ([8]; at 33.0 µM) was 10% and the growth inhibition ([8]; at 100.0 µM) was 10%. For the same compound, the growth inhibition [9, 17] was 18%, the growth inhibition [9, 18] was 28% and the growth inhibition ([9]; at 50.0 µM) was 31.1%. For the same compound, the growth inhibition ([10]; at 1.2 µM) was 3%, the growth inhibition ([10]; at 3.7 µM) was 4% and the growth inhibition [10, 17] was 76% (active). The growth inhibition ([10]; at 11.0 µM) was 4%, the growth inhibition ([10]; at 33.0 µM) was 12% and the growth inhibition [10, 18] was 88% (active). For the same compound, the growth inhibition ([10]; at 50.0 µM) was 85% (active), the growth inhibition ([10]; at 100.0 µM) was 15% and the growth inhibition ([11]; at 1.2 µM) was -7%. For the same compound, the growth inhibition ([11]; at 3.7 µM) was -5%, the growth inhibition ([11]; at 11.0 µM) was -8% and the growth inhibition ([11]; at 33.0 µM) was -8%. For the same compound, the growth inhibition ([11]; at 100.0 µM) was -5%, the growth inhibition ([12]; at 1.2 µM) was 3% and the growth inhibition ([12]; at 3.7 µM) was 2%. For the same compound, the growth inhibition ([12]; at 11.0 µM) was 2%, the growth inhibition ([12]; at 33.0 µM) was 17% and the growth inhibition ([12]; at 100.0 µM) was 35%. It also gave a growth inhibition ([13]; at 1.2 µM) of -4%, a growth inhibition ([13]; at 3.7 µM) of -18% and a growth inhibition ([13]; at 11.0 µM) of -22%. For the same compound, the growth inhibition ([13]; at 33.0 µM) was 7%, the growth inhibition ([13]; at 100.0 µM) was 43% and the growth inhibition [14, 17] was 67%. The growth inhibition [14, 18] was 83% (active), the growth inhibition ([14]; at 50.0 µM) was 86.2% (active) and the growth inhibition ([15]; at 1.2 µM) was 4%. It also gave a growth inhibition ([15]; at 3.7 µM) of 7%, a growth inhibition ([15]; at 11.0 µM) of 5% and a growth inhibition ([15]; at 33.0 µM) of 22%. The growth inhibition ([15]; at 100.0 µM) was 45%.
